Screens as filed in PubChem.
An excerpt weighted towards active compounds, which were near 3% of everything screened.
Sm TGR block: blocks Schistosoma mansoni thioredoxin glutathione reductase | AID 485364 | Potency, µM (series often up to 114 µM), for the others: at the highest dose activity change, negative = inhibition, usual class: inhibitors | purified TGR, DTNB reduction, TNB absorbance 405 nm | Q962Y6 | 360,000 compounds, 3% hits; active = well fitted inhibition curve with a large enough effect; inconclusive = small, poorly fitted or top-dose-only effect; inactive = no such curve, though single readings can be large or run the other way; also: % is scaled to controls: 0 for no effect and ±100 for the full control effect; nearly all actives have a fitted effect of over 60% in size
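TGR 20 nM + NADPH 100 uM (dispensed conc.), cpd preinc 15 min RT; start with NADPH (500 uM addition) then DTNB (15 mM addition). Kinetic TNB absorbance, 405 nm filter. Four-parameter Hill fit across titration.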
SARS PLP yeast: inhibitors of SARS-CoV papain-like protease in yeast; S. cerevisiae expressing SARS-CoV PLpro, growth rescue; Potency, µM (series often up to 32.9 µM), for the others: top-dose activity, positive = growth rescue, usual class: activators; 330,000 compounds, 0.19% hits; AID 485353; calls by dose curve; also: 0% is about no effect; nearly all actives have a fitted effect of over 55% in size
The depositor's hits bear a star; ? = inconclusive; / = no result shown; ! = not confirmed by another sample. Potency is read from the fitted curve at half-maximal effect.

SMILES | Sm TGR block | SARS PLP yeast
Cc1cc(C)cc(OCC(=O)Nc2nc3c(s2)CC(C(C)(C)C)CC3)c1 (stereo not drawn) | 6.7% | /
CC1CCN(S(=O)(=O)c2ccc3c(c2)oc(=O)n3CC(=O)N2CCCCC2)CC1 | -6.9% | /
CC(C)c1ccc(NC(=O)C2CCCN(S(=O)(=O)c3cccc4cccnc34)C2)cc1 (stereo not drawn) | -1.0% | /
Cn1c(=O)oc2cc(S(=O)(=O)CCC(=O)N3CCN(c4cccc(Cl)c4)CC3)ccc21 | 3.8% | /
CCOc1ccc(NC(=O)N(Cc2c[nH]c3ccccc23)C2CCCCCC2)cc1 | -3.6% | /
Nc1c(N(CCO)C(=O)/C=C/c2ccco2)c(=O)[nH]c(=O)n1Cc1ccccc1 | 50.1µM* | 2.5%
COc1cc(OC)c(OC)cc1CNCCSc1nnnn1-c1ccccc1 | -18.5% | /
Cc1oc(-c2ccccc2)nc1CS(=O)CC(=O)O (stereo not drawn) | -7.6% | 11.2%
CN(C)c1ccc(C(CNC(=O)Cc2ccc(Cl)cc2)N2CCOCC2)cc1 (stereo not drawn) | -1.9% | /
CC(/C=C/c1ccccc1)=N\Nc1nc2c(c(=O)[nH]c(=O)n2C)n1CCO | 14.1µM* | 0.7%
COc1ccc(CCn2c(NN=C(C)C)nc3c2c(=O)[nH]c(=O)n3C)cc1 | 0.0% | -2.0%
Cc1ccc(N/N=C/c2ccc(N3CCOCC3)cc2)cc1C | 25.1µM* | 9.2%
CN(C)c1ccc(N=Cc2nc(-c3ccccc3)oc2OC(=O)c2cccc(Cl)c2)cc1 | -21.2% | -14.1%
CCOC(=O)C1CCCN(c2nc3c(S(=O)(=O)c4ccc(Br)cc4)nnn3c3ccsc23)C1 (stereo not drawn) | 46.1% | /
CCCN1C(=O)/C(=C/c2ccc(C)o2)SC1=Nc1ccc(OC)cc1 | 39.8µM* | -2.1%
COc1cc(C#Cc2c(-c3ccccc3)n(C)c3ccccc23)cc(OC)c1 | 7.94µM* | -5.2%
CCN(C(=O)Cn1nc(Cc2ccncc2)c2ccccc2c1=O)c1ccc(OC)cc1 | -5.8% | /
O=C(CCl)Nc1ccc(S(=O)(=O)Nc2nccs2)cc1 | 20µM* | 0.3%
CC1(C)CC(=O)C(N=Nc2cc(S(=O)(=O)N3CCOCC3)ccc2Cl)=C(O)C1 | 10µM* | -0.7%
CCCn1c(N/N=C\C=C\c2ccccc2)nc2c1c(=O)[nH]c(=O)n2C | ? | -1.0%
N[C@@H](Cc1ccc(O)c(I)c1)C(=O)O | -14.1% | 4.2%
COc1cccc(-c2nc(CS(=O)CC(=O)NC3CCCCC3)c(C)o2)c1 (stereo not drawn) | 17.8µM* | -0.8%
COCCc1ncc(CN2CCCCC2C(=O)Nc2ccc(Oc3ccccc3)nc2)cn1 (stereo not drawn) | -23.5% | 13.6%
C=CCNCC#CCOc1ccc(OC)cc1 | ? | 8.8%
COC(=O)CCC(=O)OC1(C)C(=O)C2=CN(CC3CC3)C(c3ccc(OC)cc3)=CC2=C(Br)C1=O (stereo not drawn) | -33.5% | 2.7%
SMILES | Sm TGR block | SARS PLP yeast
CCc1cccc(NC(=O)C2Cc3ccccc3N2C(=O)c2ccccc2)c1 (stereo not drawn) | -3.4% | /
COc1ccc(NC(=O)[C@@H]2[C@@H]3C(=O)N(C4CCCCC4)C(=O)[C@@H]3C3c4ccccc4C=CN32)cc1 (stereo partly drawn) | 2.5% | -4.2%
Oc1ccc2ccccc2c1CNc1ccccn1 | 2.24µM* | -1.3%
Cc1ccc2c(CN3CC(C)CC(C)C3)cc(=O)oc2c1 (stereo not drawn) | 89.1µM* | -0.1%
CCOc1ccccc1NC(=O)c1nn(C)c2c1CSc1ccccc1-2 | 1.7% | /
O=S(NCc1ccco1)C12CC3CC(CC(C3)C1)C2 (stereo not drawn) | 22.4µM* | -2.6%
Cc1cc2cc(C(c3nnnn3Cc3ccco3)N3CCCCC3)c(=O)[nH]c2cc1C (stereo not drawn) | 39.8µM* | -4.1%
Cc1ccc2[nH]c(=O)c(CN(Cc3ccco3)S(=O)(=O)c3c(C)ccc4nsnc34)cc2c1 | 28.2µM* | -1.3%
Cc1c(C(c2ccc(O)cc2)c2c(O)c3ccccc3oc2=O)c(=O)n(-c2ccccc2)n1C (stereo not drawn) | 14.1µM* | 25.4%
Cc1oc(-c2ccccc2F)nc1CS(=O)CC(=O)NC1CC1 (stereo not drawn) | ? | -5.3%
CCCCc1ccc(NC(=O)Cn2cnc3c2c(=O)n(C)c(=O)n3C)cc1 | -7.3% | /
Cc1ccc(C(=O)Nc2cccc3[nH]c(C(F)(F)F)nc23)cc1 | 0.0% | -5.5%
CCOc1ccc(N2C(=O)C3ON(c4ccccc4)C(c4ccco4)C3C2=O)cc1 (stereo not drawn) | ? | -5.3%
CC(=O)Nc1ccc(NC(=S)Nc2ccccc2)cc1 | -32.5% | -6.9%
Cc1cc2c(cc(C(=O)NCCCN3CCOCC3)n2Cc2ccc(Cl)cc2)o1 | 35.5µM* | 3.0%
O=C1c2ccccc2C(=O)N1c1cccc(-c2nc3ccccc3o2)c1 | 1.9% | -3.6%
CCCn1c(CC)nc([N+](=O)[O-])c1Sc1ccc(C)cc1 | -32.0% | -4.9%
COc1ccc(-n2ncc(C(=O)N3CCc4ccccc4C3)c2C2CCN(C(=O)OC(C)(C)C)CC2)cc1 | 5.2% | /
Cn1nnnc1SCC(=O)NCCCc1ccccc1 | 0.0% | -1.7%
O=C(CC(=O)Nc1ccccc1F)Nc1ccc2nc3n(c(=O)c2c1)CCCCC3 | -1.3% | /
CC(C)Cc1nnc(NS(=O)(=O)c2ccc([N+](=O)[O-])cc2)s1 | ? | -5.0%
O=C(O)CCCc1ccc(N(CCCl)CCCl)cc1 | 50.1µM* | -0.7%
COc1ccc(CNC(=O)[C@H](Cc2ccccc2)NC(=O)C2CCNCC2)cc1 | 31.6µM* | 17.4%
CC(C)c1ccc(OCCCCCN2CCOCC2)cc1 | 2.8% | -3.2%
O=C(Nc1cccc(F)c1)C1CCN(c2nc3ccccc3nc2C(F)(F)F)CC1 | 12.4% | /
SMILES | Sm TGR block | SARS PLP yeast
N#Cc1ccc(NC(=S)Nc2ccccc2)cc1 | 44.7µM* | -3.1%
CCC(=O)Nc1ccc(N2CCC(C)CC2)cc1 | -2.3% | -4.1%
COc1ccc(CCNC(=O)c2cc3c(-c4ccc(OC)c(OC)c4)nn(C)c3s2)cc1OC | 4.7% | /
O=C(Nc1ccc(Cl)cc1)C1CCN(S(=O)(=O)c2ccc(Br)s2)CC1 | -1.6% | /
O=[N+]([O-])c1ccc(C2Nc3cccc4cccc(c34)N2)cc1 | 20µM* | -25.0%
Cc1ccc(S(=O)(=O)N/N=C/c2cc([N+](=O)[O-])ccc2O)cc1[N+](=O)[O-] | 28.2µM* | -2.7%
CCN(C(=O)Cn1c(=O)n(Cc2ccccc2)c(=O)c2c1c1cc(OC)ccc1n2C)c1ccccc1 | 0.5% | /
Oc1c(Br)cc(Cl)cc1C=Nc1ccc(N2CCOCC2)cc1 | 5.7% | 0.0%
Cc1ccc2c(CN3CCCCC3CCO)cc(=O)oc2c1 (stereo not drawn) | 25.1µM* | -3.7%
CS(=O)(=O)N1N=C(c2cccs2)CC1c1ccco1 (stereo not drawn) | 7.94µM* | -0.8%
